Measurements reported in PubChem BioAssay AID1845224 (National Center for Advancing Translational Sciences (NCATS), 2023).
Inconclusive results are not listed. Activity calls are given as the source filed them. Calls come from the whole dose curve; as a rule, active = well fitted curve in the direction sought with a large enough effect; inconclusive = small, poorly fitted or top-dose-only effect, or another doubt; inactive = no such curve, though single readings can be large or run the other way.

system: NanoLuc luciferase (engineered Oplophorus gracilirostris luciferase); assay: Confirmatory Nanoluciferase (NLuc) qHTS assay for identification of artifact compounds.; for activity change, negative = inhibition: % of control where 0% means no effect; conditions: secreted NLuc in S16 cell medium, luminescence, 5 min; series mostly up to 39 µM; activity change, negative = inhibition: at the top concentration
How it was run: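 Conditioned medium from NLuc-expressing S16 cells (diluted 1:55) as enzyme source; compounds 15 min at room temperature, then Nano-Glo substrate for 5 min. Luminescence normalized to no-enzyme and DMSO controls, fitted to 4-parameter Hill equation.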
Potency is the fitted concentration of half-maximal effect.

Activity change, negative = inhibition, inactive:
Cc1cc(NC(=O)Nc2cccc(-c3ccncc3)n2)ccc1Cl -2.7%, CC(C)CCC[C@@H](C)[C@H]1CC[C@H]2[C@@H]3CC[C@@H]4C[C@H](O)CC[C@]4(C)[C@H]3CC[C@]12C -5.09%, COc1ccccc1CNC(=O)c1nn(-c2ccc(C)cc2)c(=O)c2c1c1ccccc1n2C -1.11%, Cc1ccc(NC(=O)Cn2c(=O)n(CCC(=O)NCCc3ccccc3)c(=O)c3ccccc32)cc1 -10.7%, Fc1ccc(-c2cc(-c3nc(-c4ccc(Cl)cc4)no3)[nH]n2)cc1 -0.152%, Cc1ccc2nc(-c3cccnc3)c(Nc3ccccc3C)n2c1 3.45%, N#Cc1cccc(-c2ccc(NC(=O)c3cccs3)cn2)c1 -9.86%, CC1(C)OC2CC(=O)OCC23C1CC(=O)C1(C)C3CC[C@@]2(C)[C@H](c3ccoc3)OC(=O)C3OC312 (stereo partly specified) 0.365%, CCCC[C@H]1C2=C3[C@@H](CC(C(=O)OC)=C[C@@H](C(=O)OC)[C@H]3C(C)(C)C2=O)n2c(=O)n(-c3ccccc3)c(=O)n21 -3.75%, O=c1c2ccccc2nc2sc(Nc3ccc(Br)cc3)nn12 -10.9%, CCCNC(=O)N1CCCN(S(=O)(=O)c2ccc3c(ccn3CC)c2)CC1 -1.42%, CCCC(=O)Nc1cc2nn(-c3ccccc3)nc2cc1C -5.59%, CCc1ccc2oc(C(=O)Nc3cc(Cl)ccc3OC)cc(=O)c2c1 6.27%, CC1CCN(c2ccc(-c3nc(C(C)C)no3)cc2[N+](=O)[O-])CC1 -3.52%, O=C(Nc1sc2c(c1-c1nc3ccccc3s1)CCNC2)C(F)F -7.36%, COc1ccc(CC(N)C(=O)N[C@H]2[C@@H](O)[C@H](n3cnc4c(N(C)C)ncnc43)O[C@@H]2CO)cc1 (stereo partly specified) -0.358%, COc1ccccc1Oc1coc2cc(O)ccc2c1=O -4.28%, CC1CCN(c2ccc(-c3cccc(NS(=O)(=O)c4ccc(F)cc4F)c3)nn2)CC1 -3.08%, COc1ccccc1/C=C/c1nc(C#N)c(NCCc2ccccc2)o1 -17.7%, CCOc1ccccc1C(=O)Nc1cccc2ccc(C)nc12 -12.5%, CCOC(=O)C1=C(CNCc2ccc(Cl)cc2)NC(=O)NC1c1ccccc1 (stereo unspecified) -27.2%, O=C(Nc1cc(-c2ccc(F)c(F)c2)no1)c1ccccc1F -7.28%, Cc1ccc(CNc2ncnc3onc(-c4ccc(F)cc4)c23)cc1 -15.1%, COc1ccc(C(=O)Nc2ccc(-c3nc4ncccc4o3)cc2)cc1 -15.3%, COc1ccc(CNC(=O)CCc2c(C)nc3c4cccnc4nn3c2C)cc1 -5.25%, COc1ccc(-c2nc3cccc(C)n3c2Nc2ccc(C)cc2)cc1 -4.83%, C[C@@H]1O[C@@H](O[C@@H]2[C@@H](O)[C@H](OCCc3ccc(O)c(O)c3)O[C@H](CO[C@@H]3O[C@H](CO)[C@@H](O)[C@H](O)[C@H]3O)[C@H]2OC(=O)/C=C/c2ccc(O)c(O)c2)[C@H](O)[C@H](O)[C@H]1O 2.01%, Cc1cc(O)cc(O)c1C(=O)O 0.0466%, CCCS(=O)(=O)N1CC(=O)N(c2cc(C)cc(C)c2)C(C)(C(=O)NC2CCCCCC2)C1 (stereo unspecified) -15.1%, CCOC(=O)c1ccc(N2C(=O)c3[nH]nc(-c4ccc(C)cc4)c3C2c2ccc(O)cc2)cc1 (stereo unspecified) -2.76%

Potency, active:
O=C(CCS(=O)(=O)c1nc(-c2ccc3c(c2)OCO3)cc(C(F)(F)F)n1)Nc1ccccc1C(F)(F)F 12.2 µM
